High-throughput results deposited in PubChem by The Scripps Research Institute Molecular Screening Center.
MITF primary: inhibitors of human MITF; O75030; AlphaScreen MITF homodimerization, bead proximity signal; inhibition, % at 2.6 µM; 0.91% of 650,000 active; AID 1259374; in the data active means inhibition above about 50%;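 further: 0% = vehicle wells with protein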
FBW7 activator: activators of human E3 ligase FBW7. Q969H0. AlphaScreen FBW7–phospho-cyclin E peptide binding, activator screen. normalized activity (activation), % at 26.1 µM. 0.13% of 650,000 active; in the data active means normalized activity above about 1.9%;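 further: purified mutant Fbw7 with reduced substrate affinity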
Target sequence (Q969H0 whole entry, looked up): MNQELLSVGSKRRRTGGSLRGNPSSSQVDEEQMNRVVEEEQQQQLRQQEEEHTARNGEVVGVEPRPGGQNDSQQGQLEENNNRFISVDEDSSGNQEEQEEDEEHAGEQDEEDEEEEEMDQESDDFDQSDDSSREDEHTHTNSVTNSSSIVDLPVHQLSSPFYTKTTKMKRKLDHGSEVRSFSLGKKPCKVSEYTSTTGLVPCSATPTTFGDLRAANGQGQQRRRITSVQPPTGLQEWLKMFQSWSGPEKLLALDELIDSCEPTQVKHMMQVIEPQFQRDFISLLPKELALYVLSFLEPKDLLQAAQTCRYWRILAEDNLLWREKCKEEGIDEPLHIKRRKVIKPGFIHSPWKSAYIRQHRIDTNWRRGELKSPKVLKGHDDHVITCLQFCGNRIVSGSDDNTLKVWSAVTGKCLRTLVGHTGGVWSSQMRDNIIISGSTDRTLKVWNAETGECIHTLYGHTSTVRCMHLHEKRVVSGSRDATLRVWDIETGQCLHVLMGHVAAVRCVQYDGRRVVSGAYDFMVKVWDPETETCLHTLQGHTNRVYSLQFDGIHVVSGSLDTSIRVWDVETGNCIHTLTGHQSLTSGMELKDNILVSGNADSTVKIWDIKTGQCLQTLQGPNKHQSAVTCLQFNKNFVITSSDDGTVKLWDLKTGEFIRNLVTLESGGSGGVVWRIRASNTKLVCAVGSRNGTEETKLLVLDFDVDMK
TEAD-YAP block: TEAD-YAP interaction inhibition; HEK-TIYL cells, TEAD-Gal4/YAP UAS-luciferase luminescence; inhibition, % at 9.12 µM; 1.4% of 640,000 active; in the data active means inhibition above about 32%;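 further: 0% = median of test compound wells and 100% = reference inhibitor wells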
GPR151 ag: activates the human receptor GPR151 | PathHunter beta-arrestin GPR151 cells, luminescence | activation, % at 11.2 µM | 1% of 650,000 active | AID 1508602; in the data active means activation above about 4.9%;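 further: 0% = median of compound wells and 100% = cells with positive control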
* marks the source's active call; other numbers are inactive results. Sampled rows, rich in hits. Any-hit rate of the full collection: about 3.5%.

SMILES	MITF primary	FBW7 activator	TEAD-YAP block	GPR151 ag
O=C(Cn1c2ccccc2c(=O)c2cc([N+](=O)[O-])ccc21)Nc1ccc(OCc2ccccc2)cc1	-13	0	-3	1
O=C(Nc1ccc(Cc2ccncc2)cc1)c1ccc(Cl)cc1Cl	5	0	38*	-1
Cc1cnc(NC(=O)c2ccccc2F)s1	13	0	64*	-9
O=C(Cc1cccs1)Nc1cccc(-c2ccc(N3CCCCC3)nn2)c1	-9	0	52*	-3
COc1ccc(-c2nc(CSCC(=O)O)c(C)o2)cc1	5	0	82*	-1
COc1ccc(N2CCN(C(=O)c3ccc4c(c3)NC(=O)c3ccccc3N4)CC2)cc1	-3	0	7	1
Cc1onc(-c2ccccc2Cl)c1C(=O)Nc1ccc(-c2nc3ccccc3[nH]2)cc1	-3	0	33*	4
O=C(NCc1cccs1)Nc1ccccc1	-4	0	-14	0
Cc1sc(NC(=O)CN(C(=O)c2ccccc2)C2CCCCC2)c(C(N)=O)c1C	10	0	36*	-1
COc1cc(/C=N/NC(=O)Cn2c3ccccc3c(=O)c3ccccc32)ccc1O	13	0	53*	2
CC(=O)c1ccc(NC(=O)NNC(=O)c2ccccn2)cc1	23	-1	-44	0
C=CCn1c(=O)c2ccccc2n2c(SC(C)C(C)=O)nnc12 (stereo unspecified)	-9	0	-6	-2
Cc1c(Cl)cccc1NC(=O)CC(NCCCN(C)C)C(=O)O (stereo unspecified)	-10	0	-2	-2
CC(=O)NC1=NC(=O)/C(=C/c2cc(C)n(-c3cccc(C(=O)O)c3)c2C)S1	75*	-1	18	1
COc1ccc(C(=O)NCc2nnc(SCC(=O)N3N=C(c4cccs4)CC3c3ccc(F)cc3)n2Cc2ccccc2)cc1 (stereo unspecified)	0	0	-9	2
OCCNc1nc(Nc2ccncn2)nc2c1ncn2-c1ccsc1	-3	0	36*	1
CCOc1ccc(S(=O)(=O)NCc2ccco2)c(C)c1C	-1	0	-9	-1
C#CCN1C(=O)C(O)(CC(=O)c2ccc(OC)cc2)c2ccccc21 (stereo unspecified)	-9	0	-2	-1
c1ccc(-n2cnc3c(NC4CC4)nc(Nc4ccc(N5CCOCC5)cc4)nc32)cc1	7	0	33*	1
CC(C)(C)c1ccc2oc(-c3ccc(N)cc3)nc2c1	4	0	69*	0
CCn1nc(CN)c2ccccc2c1=O	0	0	43*	1
CC(=O)c1c(C)n(-c2ccc(N(C)C)cc2)c2ccc(O)cc12	5	0	40*	0
COc1ccc(N=Cc2c(O)n(-c3cccc(OC)c3)c(=O)[nH]c2=O)cc1	76*	0	-8	-1
O=C1[C@H]2CN(CC3CCCCC3)CCN2C(=O)[C@H]2CCCN12	15	1	6	-1
CCCOC(=O)c1ccc(NC(=O)c2ccc3c(c2)OCCO3)cc1	-2	0	41*	-1
SMILES	MITF primary	FBW7 activator	TEAD-YAP block	GPR151 ag
COc1ccc(CNC(=O)C2CC(c3ccccc3OC)=NO2)cc1 (stereo unspecified)	-1	0	48*	-1
Oc1ccc(CNc2ccc(Cl)cn2)c2cccnc12	31	-1	54*	-1
COc1cccc(-c2nn3c(C4COc5ccccc5O4)nnc3s2)c1 (stereo unspecified)	5	0	61*	2
C=CCN1CCN(C(c2ccccc2F)c2nnnn2Cc2ccc(OC)cc2)CC1 (stereo unspecified)	-4	0	-2	0
CCS(=O)(=O)NCCc1cc2ccc(OC)cc2[nH]c1=O	-15	0	-4	-1
CC(C)(C)c1ncn(-c2ccc(Nc3nccc(-c4cncc(N5CCOCC5)c4)n3)cc2)n1	-12	0	74*	4
CCN1CCC(Oc2ccc(-c3ccc(C#N)cc3)cc2)CC1	3	0	-15	4
CC(C)CCNC(=O)c1c(O)c2cccc3c2n(c1=O)CCC3	1	0	-10	0
CC(=O)c1cccc(-c2cnn3c(NCc4ccco4)ccnc23)c1	20	0	-44	1
CC1=NN(C(=O)c2ccccc2)C(C)(C)C1	-6	0	-5	0
CC(C)C[C@H]1NC(=O)[C@@H]2C[C@H](NC(=O)c3cccc(F)c3F)CN2C1=O	-2	0	-10	0
O=c1oc(-c2ccco2)nc2sc3c(c12)CCCC3	2	0	2	-2
CSc1ccccc1C(=O)NCc1c(C)ncc2c1CCN(C(=O)c1cn[nH]c1)C2	12	-1	3	1
CC1=C(C(=O)OCc2ccccc2)C(c2ccc([N+](=O)[O-])cc2)C2=C(CC(C)(C)CC2=O)N1 (stereo unspecified)	-11	0	1	1
Cn1nc(CC(=O)Nc2ccc(Oc3ccccc3)cc2)c2ccccc2c1=O	5	0	40*	3
O=c1c(Cl)c(Cl)cnn1-c1ccc(Cl)cc1	11	1	82*	-1
O=C(NC(=S)Nc1ccc(Cl)c(-c2nc3ccccc3s2)c1)c1cc2ccccc2o1	-3	0	-11	1
Cn1c(SCc2cc(=O)oc3cc(O)c(O)cc23)nc2ccccc21	42	0	-4	-3
CCn1c(=O)c2c(nc3n(CCc4ccccc4)c(C)cn23)n(C)c1=O	2	0	-3	3
Oc1ccc(-c2csc3nc(-c4ccccc4)nn23)c(O)c1	14	0	34*	-1
COCC(C)n1c(C)cc(C(=O)CSc2nc3ccccc3[nH]2)c1C (stereo unspecified)	8	0	40*	3
Cc1cc(C(=O)N/N=C/c2ccccc2O)n[nH]1	28	0	-45	2
OC[C@@H]1CCCN1c1ccnc2c(-c3ccc4ccccc4c3)cnn12	-10	0	60*	-3
Cc1ccnc2nc(C(=O)Nc3nc(-c4cccs4)cs3)nn12	14	0	-17	-1
CCOC(=O)CCC(=O)Nc1cc(-c2ccc(C)cc2)[nH]n1	-7	0	2	0
SMILES	MITF primary	FBW7 activator	TEAD-YAP block	GPR151 ag
O=C(COc1ccc(CO)cc1Br)Nc1ccccc1	-7	0	55*	-2
Cc1csc2ncc(C(=O)NCCCO)c(=O)n12	-6	0	11	-1
c1ccc2c(-c3csc(NC4CCCC4)n3)c[nH]c2c1	1	5.4*	-9	0
COc1ccc(CCNC(=O)c2cccc(Nc3cc(OC)c(OC)c(OC)c3)n2)cc1	-6	0	-1	-1
O=C1N=C(N2CCOCC2)S/C1=C\c1cccc([N+](=O)[O-])c1	43	0	5	0
O=C(NC1CCCCC1)C(=Cc1ccc(O)c(O)c1)C(=O)NC1CCCCC1	-33	-1	-19	3
